Measured values from PubChem BioAssay AID1159580 (chemical genetic matrix, 2015).
“And” between values parts separate entries of the source, which are not always exact repeats. Identical values can stand only once. Hit rate of the full screen: of about 5,500 compounds, about 2,000 (36%) were called active. About 18% were inconclusive and are not listed. The list shows a part of the results. Unmarked numbers belong to inactive results. Rule as the data show it: active = normalized growth mostly below about 0.91 (no sharp cut-off); inconclusive = no clear call, values can overlap the other calls; inactive = mostly above about 0.92.

Experiment: chemical genetic growth profiling, strain panel (AID 1159580);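 also: tested at 20 µM; growth read once vehicle control cultures reached saturation at 30 °C; 1 = growth at the plate median or of vehicle wells; lower values mean less growth of the strain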
Conditions: S. cerevisiae deletion strains, growth OD

Question: Which results are given for `Nc1c2ccccc2nc2ccccc12`?
Answer: normalized growth (locus YAL013W, strain DEP1, stronger effect = lower value): 0.734 (active); normalized growth (locus YAL021C, strain ccr4, stronger effect = lower value): 0.568 (active); normalized growth (locus YAL026C, strain drs2, stronger effect = lower value): 0.675 (active); normalized growth (locus YAL030W, strain snc1, stronger effect = lower value): 0.566 (active); normalized growth (locus YBL061C, strain skt5, stronger effect = lower value): 0.754 (active); normalized growth (locus YBR009C, strain hhf1, stronger effect = lower value): 0.378 (active); normalized growth (locus YBR021W, strain FUR4, stronger effect = lower value): 1.02; normalized growth (locus YBR023C, strain chs3, stronger effect = lower value): 0.759 (active); normalized growth (locus YBR171W, strain sec66, stronger effect = lower value): 1.09; normalized growth (locus YBR229C, strain ROT2, stronger effect = lower value): 1.01; normalized growth (locus YBR231C, strain swc5, stronger effect = lower value): 0.61 (active); normalized growth (locus YBR279W, strain paf1, stronger effect = lower value): 0.55 (active); normalized growth (locus YCL011C, strain gbp2, stronger effect = lower value): 0.526 (active); normalized growth (locus YCL016C, strain dcc1, stronger effect = lower value): 0.453 (active); normalized growth (locus YCL029C, strain bik1, stronger effect = lower value): 0.412 (active); normalized growth (locus YCL061C, strain MRC1, stronger effect = lower value): 0.801 (active); normalized growth (locus YCL069W, strain vba3, stronger effect = lower value): 0.732 (active); normalized growth (locus YCR088W, strain abp1, stronger effect = lower value): 0.737 (active); normalized growth (locus YDL005C, strain med2, stronger effect = lower value): 0.781 (active); normalized growth (locus YDL035C, strain GPR1, stronger effect = lower value): 0.478 (active); normalized growth (locus YDL040C, strain nat1, stronger effect = lower value): 0.838 (active); normalized growth (locus YDL074C, strain BRE1, stronger effect = lower value): 0.484 (active); normalized growth (locus YDL101C, strain DUN1, stronger effect = lower value): 0.782 (active); normalized growth (locus YDL134C, strain PPH21, stronger effect = lower value): 0.729 (active); normalized growth (locus YDL185W, strain tfp1, stronger effect = lower value): 1; normalized growth (locus YDL192W, strain arf1, stronger effect = lower value): 0.622 (active); normalized growth (locus YDR001C, strain nth1, stronger effect = lower value): 0.89 (active); normalized growth (locus YDR069C, strain doa4, stronger effect = lower value): 0.5 (active); normalized growth (locus YDR101C, strain arx1, stronger effect = lower value): 0.483 (active); normalized growth (locus YDR137W, strain rgp1, stronger effect = lower value): 0.983; normalized growth (locus YDR150W, strain NUM1, stronger effect = lower value): 0.838 (active); normalized growth (locus YDR159W, strain sac3, stronger effect = lower value): 0.875; normalized growth (locus YDR162C, strain NBP2, stronger effect = lower value): 0.698 (active); normalized growth (locus YDR195W, strain ref2): 1.23 [resistant] (active); normalized growth (locus YDR297W, strain sur2, stronger effect = lower value): 0.662 (active); normalized growth (locus YDR318W, strain mcm21, stronger effect = lower value): 0.565 (active); normalized growth (locus YDR334W, strain swr1, stronger effect = lower value): 0.93; normalized growth (locus YDR335W, strain msn5, stronger effect = lower value): 0.782 (active); normalized growth (locus YDR388W, stronger effect = lower value): 0.481 (active); normalized growth (locus YDR392W, strain spt3, stronger effect = lower value): 0.825; normalized growth (locus YDR502C, strain sam2, stronger effect = lower value): 0.513 (active); normalized growth (locus YEL003W, strain gim4, stronger effect = lower value): 0.679 (active); normalized growth (locus YEL037C, strain rad23, stronger effect = lower value): 0.57 (active); normalized growth (locus YEL061C, strain CIN8 (second series), stronger effect = lower value): 0.885 (active); normalized growth (locus YEL061C, strain CIN8, stronger effect = lower value): 0.793 (active); normalized growth (locus YER015W, strain faa2, stronger effect = lower value): 0.693 (active); normalized growth (locus YER016W, strain bim1, stronger effect = lower value): 0.69 (active); normalized growth (locus YER110C, stronger effect = lower value): 0.977; normalized growth (locus YER111C, strain swi4, stronger effect = lower value): 0.886 (active); normalized growth (locus YER155C, strain BEM2 (second series), stronger effect = lower value): 0.913; normalized growth (locus YER155C, strain BEM2, stronger effect = lower value): 1.01; normalized growth (locus YER167W, strain BCK2, stronger effect = lower value): 0.614 (active); normalized growth (locus YFR010W, strain ubp6, stronger effect = lower value): 0.615 (active); normalized growth (locus YGL078C, strain dbp3, stronger effect = lower value): 0.681 (active); normalized growth (locus YGL086W, strain mad1, stronger effect = lower value): 0.595 (active); normalized growth (locus YGL167C, strain pmr1, stronger effect = lower value): 1.01; normalized growth (locus YGL173C, strain kem1, stronger effect = lower value): 0.567 (active); normalized growth (locus YGL227W, strain vid30, stronger effect = lower value): 0.885 (active); normalized growth (locus YGL240W, strain doc1, stronger effect = lower value): 0.914; normalized growth (locus YGL248W, strain PDE1, stronger effect = lower value): 0.671 (active); normalized growth (locus YGL253W, strain hxk2, stronger effect = lower value): 0.535 (active); normalized growth (locus YGR078C, strain PAC10, stronger effect = lower value): 0.735 (active); normalized growth (locus YGR135W, strain pre9, stronger effect = lower value): 0.709 (active); normalized growth (locus YGR229C, strain SMI1, stronger effect = lower value): 0.694 (active); normalized growth (locus YGR252W, strain gcn5, stronger effect = lower value): 0.544 (active); normalized growth (locus YHR013C, strain ard1, stronger effect = lower value): 0.557 (active); normalized growth (locus YHR027C, strain rpn1, stronger effect = lower value): 0.73 (active); normalized growth (locus YHR030C, strain SLT2, stronger effect = lower value): 0.796 (active) and 0.77 (active); normalized growth (locus YHR079C, strain IRE1 (second series), stronger effect = lower value): 0.535 (active); normalized growth (locus YHR079C, strain IRE1, stronger effect = lower value): 0.763 (active); normalized growth (locus YHR094C, strain hxt1, stronger effect = lower value): 0.801 (active); normalized growth (locus YHR129C, strain ARP1, stronger effect = lower value): 0.808 (active); normalized growth (locus YHR142W, strain chs7, stronger effect = lower value): 0.706 (active); normalized growth (locus YHR200W, strain rpn10, stronger effect = lower value): 0.674 (active); normalized growth (locus YIL066C, strain RNR3, stronger effect = lower value): 0.737 (active); normalized growth (locus YIL073C, strain SPO22, stronger effect = lower value): 0.681; normalized growth (locus YIL125W, strain kgd1, stronger effect = lower value): 0.803 (active); normalized growth (locus YIR030C, strain dcg1, stronger effect = lower value): 0.59 (active); normalized growth (locus YJL092W, strain hpr5, stronger effect = lower value): 0.659 (active); normalized growth (locus YJL095W, strain BCK1 (second series), stronger effect = lower value): 0.684 (active); normalized growth (locus YJL095W, strain BCK1, stronger effect = lower value): 0.563 (active) and 0.76 (active); normalized growth (locus YJL115W, strain asf1, stronger effect = lower value): 0.861 (active); normalized growth (locus YJL129C, strain trk1, stronger effect = lower value): 1.05; normalized growth (locus YJL134W, strain LCB3, stronger effect = lower value): 1.01; normalized growth (locus YJL154C, strain vps35, stronger effect = lower value): 0.993; normalized growth (locus YJL164C, strain tpk1, stronger effect = lower value): 0.462 (active); normalized growth (locus YJL166W, strain qcr8, stronger effect = lower value): 0.549 (active); normalized growth (locus YJL168C, strain set2, stronger effect = lower value): 0.972; normalized growth (locus YJL187C, strain SWE1 (second series), stronger effect = lower value): 0.524 (active); normalized growth (locus YJR043C, strain POL32, stronger effect = lower value): 0.717 (active); normalized growth (locus YJR066W, strain TOR1, stronger effect = lower value): 0.744 (active)
